Measurements as given in PubChem BioAssay AID1159580 (chemical genetic matrix, 2015).
About 2,000 (36%) of roughly 5,500 compounds were called active. Roughly 18% stayed inconclusive and do not appear here. Cut-off read from the data, not from the text of the source: active = normalized growth mostly below about 0.91 (no sharp cut-off); inconclusive = no clear call, values can overlap the other calls; inactive = mostly above about 0.92. The list shows a part of the results.

Assay: chemical genetic growth profiling, strain panel (AID 1159580);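 note: tested at 20 µM; growth read once vehicle control cultures reached saturation at 30 °C; 1 = growth at the plate median or of vehicle wells; lower values mean less growth of the strain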
Conditions: growth OD
[1] = S. cerevisiae deletion strains, locus YAL013W, strain DEP1, hits give low values
[2] = S. cerevisiae deletion strains, locus YDR150W, strain NUM1, hits give low values
[3] = S. cerevisiae deletion strains, locus YJR075W, strain HOC1, hits give low values
[4] = S. cerevisiae deletion strains, locus YMR263W, strain SAP30, hits give low values
[5] = S. cerevisiae deletion strains, locus YNL128W, strain TEP1, hits give low values
[6] = S. cerevisiae deletion strains, locus YNL322C, strain KRE1, hits give low values
[7] = S. cerevisiae deletion strains, locus YPL055C, strain LGE1, hits give low values

Measured: normalized growth

CO[C@@H]1C[C@@H](C[C@H]2CC[C@H](C)[C@H]([C@@H](C)C(=O)O)O2)O[C@]2(O[C@](C)([C@H]3CC[C@@](C)(C4O[C@@H](C5O[C@@](O)(CO)[C@H](C)C[C@@H]5C)C[C@@H]4C)O3)C[C@H]2C)[C@@H]1C (stereo partly specified)
active: S. cerevisiae deletion strains, locus YBR021W, strain FUR4, hits give low values 1.19 [resistant] | S. cerevisiae deletion strains, locus YER155C, strain BEM2, hits give low values 1.08 [resistant] | S. cerevisiae deletion strains, locus YLR039C, strain RIC1, hits give low values 1.35 [resistant] | S. cerevisiae deletion strains, locus YLR262C, strain YPT6, hits give low values 1.45 [resistant]
inactive: [1] 1.03 | S. cerevisiae deletion strains, locus YBR229C, strain ROT2, hits give low values 1.04 | S. cerevisiae deletion strains, locus YCL029C, strain bik1, hits give low values 0.955 | S. cerevisiae deletion strains, locus YDL035C, strain GPR1, hits give low values 1.03 | S. cerevisiae deletion strains, locus YDL074C, strain BRE1, hits give low values 1.01 | S. cerevisiae deletion strains, locus YDL101C, strain DUN1, hits give low values 1.01 | S. cerevisiae deletion strains, locus YDL134C, strain PPH21, hits give low values 1.01 | S. cerevisiae deletion strains, locus YDL185W, strain tfp1, hits give low values 0.99 | S. cerevisiae deletion strains, locus YDL192W, strain arf1, hits give low values 0.961 | S. cerevisiae deletion strains, locus YDR101C, strain arx1, hits give low values 0.977 | [2] 1.04 | S. cerevisiae deletion strains, locus YDR162C, strain NBP2, hits give low values 1.01 | S. cerevisiae deletion strains, locus YDR318W, strain mcm21, hits give low values 0.966 | S. cerevisiae deletion strains, locus YDR388W, hits give low values 0.981 | S. cerevisiae deletion strains, locus YDR502C, strain sam2, hits give low values 0.99 | S. cerevisiae deletion strains, locus YEL061C, strain CIN8, hits give low values 1.02 | S. cerevisiae deletion strains, locus YER110C, hits give low values 1.03 | S. cerevisiae deletion strains, locus YER167W, strain BCK2, hits give low values 1.02 | S. cerevisiae deletion strains, locus YGL078C, strain dbp3, hits give low values 0.976 | S. cerevisiae deletion strains, locus YGL086W, strain mad1, hits give low values 0.97 | S. cerevisiae deletion strains, locus YGL248W, strain PDE1, hits give low values 1.01 | S. cerevisiae deletion strains, locus YGR078C, strain PAC10, hits give low values 1.02 | S. cerevisiae deletion strains, locus YGR135W, strain pre9, hits give low values 0.984 | S. cerevisiae deletion strains, locus YGR229C, strain SMI1, hits give low values 1.02 | S. cerevisiae deletion strains, locus YGR252W, strain gcn5, hits give low values 1.06 | S. cerevisiae deletion strains, locus YHR030C, strain SLT2, hits give low values 1.03 | S. cerevisiae deletion strains, locus YHR079C, strain IRE1 (second series), hits give low values 0.968 | S. cerevisiae deletion strains, locus YHR094C, strain hxt1, hits give low values 0.992 | S. cerevisiae deletion strains, locus YHR129C, strain ARP1, hits give low values 1.06 | S. cerevisiae deletion strains, locus YHR200W, strain rpn10, hits give low values 0.968 | S. cerevisiae deletion strains, locus YIL066C, strain RNR3, hits give low values 1.01 | S. cerevisiae deletion strains, locus YIL073C, strain SPO22, hits give low values 0.984 | S. cerevisiae deletion strains, locus YIL125W, strain kgd1, hits give low values 0.982 | S. cerevisiae deletion strains, locus YIR030C, strain dcg1, hits give low values 0.982 | S. cerevisiae deletion strains, locus YJL095W, strain BCK1, hits give low values 0.997 | S. cerevisiae deletion strains, locus YJL134W, strain LCB3, hits give low values 1.03 | S. cerevisiae deletion strains, locus YJL168C, strain set2, hits give low values 0.993 | S. cerevisiae deletion strains, locus YJL187C, strain SWE1 (second series), hits give low values 1.01 | S. cerevisiae deletion strains, locus YJR043C, strain POL32, hits give low values 1.02 | [3] 1 | S. cerevisiae deletion strains, locus YKL009W, strain mrt4, hits give low values 0.98 | S. cerevisiae deletion strains, locus YKL068W, hits give low values 1.01 | S. cerevisiae deletion strains, locus YKL085W, strain MDH1 (second series), hits give low values 0.978 | S. cerevisiae deletion strains, locus YKL085W, strain MDH1, hits give low values 0.978 | S. cerevisiae deletion strains, locus YKL190W, strain CNB1, hits give low values 1.02 | S. cerevisiae deletion strains, locus YKR001C, strain vps1, hits give low values 1.02 | S. cerevisiae deletion strains, locus YLR058C, strain SHM2, hits give low values 1.02 | S. cerevisiae deletion strains, locus YLR102C, strain apc9, hits give low values 0.997 | S. cerevisiae deletion strains, locus YLR268W, strain sec22, hits give low values 0.929 | S. cerevisiae deletion strains, locus YLR330W, strain CHS5, hits give low values 1.04 | S. cerevisiae deletion strains, locus YLR342W, strain FKS1 (second series), hits give low values 1.03 | S. cerevisiae deletion strains, locus YLR371W, strain rom2, hits give low values 0.999 | S. cerevisiae deletion strains, locus YLR418C, strain cdc73, hits give low values 1.02 | S. cerevisiae deletion strains, locus YML016C, strain PPZ1, hits give low values 1.03 | S. cerevisiae deletion strains, locus YML032C, strain rad52, hits give low values 0.986 | S. cerevisiae deletion strains, locus YML124C, strain tub3, hits give low values 0.983 | S. cerevisiae deletion strains, locus YMR078C, strain ctf18, hits give low values 1.03 | S. cerevisiae deletion strains, locus YMR223W, strain ubp8, hits give low values 0.994 | [4] 1.01 | S. cerevisiae deletion strains, locus YMR307W, strain GAS1, hits give low values 1.17 | S. cerevisiae deletion strains, locus YNL067W, strain RPL9B, hits give low values 1.01 | [5] 1.04 | S. cerevisiae deletion strains, locus YNL153C, strain GIM3, hits give low values 0.999 | S. cerevisiae deletion strains, locus YNL233W, strain BNI4, hits give low values 0.996 | S. cerevisiae deletion strains, locus YNL250W, strain rad50, hits give low values 0.966 | S. cerevisiae deletion strains, locus YNL271C, strain bni1, hits give low values 1.01 | S. cerevisiae deletion strains, locus YNL298W, strain CLA4, hits give low values 0.989 | S. cerevisiae deletion strains, locus YNL307C, strain MCK1, hits give low values 1.01 | [6] 1.02 | S. cerevisiae deletion strains, locus YNR052C, strain pop2, hits give low values 0.976 | S. cerevisiae deletion strains, locus YOL006C, strain TOP1, hits give low values 0.814 | S. cerevisiae deletion strains, locus YOL012C, strain htz1 1.61 | S. cerevisiae deletion strains, locus YOL147C, strain pex11, hits give low values 0.989 | S. cerevisiae deletion strains, locus YOR061W, strain CKA2, hits give low values 1.02 | S. cerevisiae deletion strains, locus YOR069W, strain VPS5, hits give low values 1.03 | S. cerevisiae deletion strains, locus YOR136W, strain idh2, hits give low values 0.976 | S. cerevisiae deletion strains, locus YOR144C, strain elg1, hits give low values 0.988 | S. cerevisiae deletion strains, locus YOR184W, strain ser1, hits give low values 0.975 | S. cerevisiae deletion strains, locus YOR316C, strain cot1, hits give low values 0.99 | [7] 1.03 | S. cerevisiae deletion strains, locus YPL241C, strain CIN2, hits give low values 1.04 | S. cerevisiae deletion strains, locus YPR119W, strain clb2, hits give low values 0.99 | S. cerevisiae deletion strains, locus YPR141C, strain kar3, hits give low values 0.986 | S. cerevisiae deletion strains, locus YPR163C, strain tif3, hits give low values 1.01 | S. cerevisiae deletion strains, locus YPR167C, strain met16, hits give low values 0.977 | S. cerevisiae deletion strains, strain wtn01, hits give low values 0.969 | S. cerevisiae strains, strain wild type, hits give low values 1

CC(N)=NCCCC[C@@H](N)C(=O)O
inactive: [1] 1.01 | S. cerevisiae deletion strains, locus YAL040C, strain CLN3, hits give low values 0.998 | S. cerevisiae deletion strains, locus YCL061C, strain MRC1 (second series), hits give low values 1.01 | [2] 1 | S. cerevisiae deletion strains, locus YDR363W, strain ESC2, hits give low values 1.01 | S. cerevisiae deletion strains, locus YER002W, strain NOP16, hits give low values 0.994 | [3] 1 | [4] 1.01 | [5] 1.02 | S. cerevisiae deletion strains, locus YNL175C, strain NOP13, hits give low values 1 | S. cerevisiae deletion strains, locus YNL197C, strain WHI3, hits give low values 1.01 | S. cerevisiae deletion strains, locus YNL224C, strain SQS1, hits give low values 1.01 | [6] 1.02 | S. cerevisiae deletion strains, locus YOR083W, strain WHI5 (second series), hits give low values 1.01 | [7] 1
